For the assay, the target named is CCT7 (UniProt Q99832). In words: cross-linking mass spectrometry. The note with it: TSTO, in cells.
Chain of CCT7 (Q99832 whole entry): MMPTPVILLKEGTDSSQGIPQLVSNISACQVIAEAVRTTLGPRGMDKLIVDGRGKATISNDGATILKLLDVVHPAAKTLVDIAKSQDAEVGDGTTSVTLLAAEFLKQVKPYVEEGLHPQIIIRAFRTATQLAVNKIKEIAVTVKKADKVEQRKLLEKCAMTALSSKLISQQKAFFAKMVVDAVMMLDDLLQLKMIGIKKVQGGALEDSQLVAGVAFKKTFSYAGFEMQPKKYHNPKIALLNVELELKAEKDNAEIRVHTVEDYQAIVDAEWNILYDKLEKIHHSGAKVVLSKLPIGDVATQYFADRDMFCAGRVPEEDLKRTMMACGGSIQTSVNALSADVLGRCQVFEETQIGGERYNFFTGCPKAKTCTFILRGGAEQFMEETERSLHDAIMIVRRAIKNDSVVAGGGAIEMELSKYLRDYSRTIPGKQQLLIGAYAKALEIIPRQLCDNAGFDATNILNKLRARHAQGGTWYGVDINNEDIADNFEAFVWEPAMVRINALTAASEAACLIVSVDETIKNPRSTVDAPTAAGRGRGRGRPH
Chain of VBP1, P61758 (P61758 whole entry): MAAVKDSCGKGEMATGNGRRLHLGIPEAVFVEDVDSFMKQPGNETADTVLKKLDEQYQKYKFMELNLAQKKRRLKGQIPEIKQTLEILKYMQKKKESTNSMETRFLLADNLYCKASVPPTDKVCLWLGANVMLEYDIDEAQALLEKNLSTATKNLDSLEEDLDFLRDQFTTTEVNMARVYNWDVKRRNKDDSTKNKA
Chain of CCT8, P50990 (P50990 whole entry): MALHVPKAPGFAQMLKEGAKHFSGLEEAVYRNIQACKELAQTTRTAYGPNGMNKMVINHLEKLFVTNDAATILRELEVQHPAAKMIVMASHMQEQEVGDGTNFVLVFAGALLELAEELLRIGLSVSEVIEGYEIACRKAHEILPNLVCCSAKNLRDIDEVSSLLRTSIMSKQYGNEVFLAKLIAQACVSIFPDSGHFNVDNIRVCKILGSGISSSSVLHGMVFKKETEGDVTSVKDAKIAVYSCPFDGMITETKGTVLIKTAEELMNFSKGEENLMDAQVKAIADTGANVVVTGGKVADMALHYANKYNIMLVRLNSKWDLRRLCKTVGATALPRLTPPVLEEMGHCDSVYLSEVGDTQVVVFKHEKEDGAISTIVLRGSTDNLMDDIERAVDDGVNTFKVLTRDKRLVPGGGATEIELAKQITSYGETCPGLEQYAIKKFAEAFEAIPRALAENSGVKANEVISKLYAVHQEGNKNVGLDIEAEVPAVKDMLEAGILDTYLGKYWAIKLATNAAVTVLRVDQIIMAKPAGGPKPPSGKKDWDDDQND
Chain of CCT2, P78371 (P78371 whole entry): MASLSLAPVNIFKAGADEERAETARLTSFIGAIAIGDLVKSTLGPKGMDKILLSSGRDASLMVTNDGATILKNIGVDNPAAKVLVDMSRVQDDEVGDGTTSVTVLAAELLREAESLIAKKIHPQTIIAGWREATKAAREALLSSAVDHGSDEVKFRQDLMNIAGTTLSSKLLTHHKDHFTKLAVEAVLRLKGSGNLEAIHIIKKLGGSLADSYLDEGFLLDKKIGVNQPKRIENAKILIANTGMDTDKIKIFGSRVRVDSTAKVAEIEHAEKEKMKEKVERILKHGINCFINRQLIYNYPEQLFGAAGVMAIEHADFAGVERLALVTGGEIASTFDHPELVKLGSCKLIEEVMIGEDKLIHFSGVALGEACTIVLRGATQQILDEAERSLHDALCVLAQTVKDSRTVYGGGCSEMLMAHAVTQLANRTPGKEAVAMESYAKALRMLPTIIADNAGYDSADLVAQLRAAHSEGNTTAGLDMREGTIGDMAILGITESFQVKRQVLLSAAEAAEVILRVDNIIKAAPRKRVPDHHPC
Chain of CCT5, P48643 (P48643 whole entry): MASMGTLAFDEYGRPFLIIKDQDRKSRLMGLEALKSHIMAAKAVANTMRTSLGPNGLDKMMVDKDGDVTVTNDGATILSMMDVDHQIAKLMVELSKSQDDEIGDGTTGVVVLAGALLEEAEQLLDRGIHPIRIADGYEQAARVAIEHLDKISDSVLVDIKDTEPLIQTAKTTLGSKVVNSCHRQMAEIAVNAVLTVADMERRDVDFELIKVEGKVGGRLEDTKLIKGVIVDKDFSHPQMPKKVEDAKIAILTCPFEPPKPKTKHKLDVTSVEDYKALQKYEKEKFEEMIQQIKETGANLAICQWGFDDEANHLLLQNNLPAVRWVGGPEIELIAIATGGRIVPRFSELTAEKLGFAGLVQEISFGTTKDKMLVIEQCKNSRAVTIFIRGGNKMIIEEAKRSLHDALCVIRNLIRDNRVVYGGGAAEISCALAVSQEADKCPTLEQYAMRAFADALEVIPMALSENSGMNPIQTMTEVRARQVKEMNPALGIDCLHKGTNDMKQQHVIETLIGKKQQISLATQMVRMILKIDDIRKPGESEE
CCT5, P48643: the cross-linked residues entry was “K232 - K250”.
Take VBP1, P61758: the cross-linked residues entry was “K189 - K292”.
With CCT8, P50990, the cross-linked residues entry is “K270 - K280”.
For the substance CCT2, P78371, the cross-linked residues entry is “K248 - K250”.

For the origin of these results see paper PMC12215968.
